The source made the active and inactive calls. How the calls were made is not given here.

A short description of experiment [1]: Immunotoxin (HA22) sensitization/mitigation study. Vehicle arm (PBS) (AID 1159510).
Experiment [2] in a line: Immunotoxin (SS1P) sensitization/mitigation study. Vehicle arm (DMEM) (AID 1159513).
Potency means the concentration at half of the fitted maximal effect.

Take `O=C(C=Cc1ccc(/C=C/C(=O)Nc2ccc(C3=NCCN3)cc2)cc1)Nc1ccc(C2=NCCN2)cc1`: the Potency result in experiment [1] and in experiment [2] was “inactive” throughout.

Consider `Cc1cc(Nc2cc(N3CCN(C)CC3)nc(Sc3ccc(NC(=O)C4CC4)cc3)n2)n[nH]1`, for which the Potency in experiment [1] was 7.43 µM (active); in experiment [2], 18.7 µM (active).

In the case of `CC(C)C[C@@H](C(=O)N[C@H](C(=O)OC1CCCC1)c1ccccc1)[C@H](O)C(=O)NO`, the Potency was 23.5 µM (active) in experiment [1] and 16.6 µM (active) in experiment [2].

On to `Cc1ccc(C(=O)Nc2ccc(CN3CCN(C)CC3)c(C(F)(F)F)c2)cc1C#Cc1cnc2cccnn12`, for which the Potency in experiment [1] was 1.32 µM (active); in experiment [2], 6.62 µM (active).

With `COc1ccc2c(c1)CC[C@@H](CN(C)CC(=O)O)[C@H]2c1ccccc1`, the Potency result in experiment [1] and in experiment [2] was “inactive” in each case.

As for `COc1ccc2c(c1)CC[C@H]1[C@@H]2CC[C@]2(C)[C@@H](NCCCCCCN3C(=O)C=CC3=O)CC[C@H]12`, the Potency in experiment [1] and in experiment [2] was 20.9 µM (active) each time.

With `O=c1cc(CN2CCOCC2)occ1OCCCCCSc1ccnc2cc(C(F)(F)F)ccc12`, the Potency was 20.9 µM (active) in experiment [1] and 5.9 µM (active) in experiment [2].

As for `CCOc1cc2ncc(C#N)c(Nc3ccc(F)c(Cl)c3)c2cc1NC(=O)C=CCN(C)C`, the Potency in experiment [1] is 4.69 µM (active); in experiment [2], 14.8 µM (active).

As for `CCCCCCCCCCCCCCCCCCOP(=O)([O-])OC1CC[N+](C)(C)CC1`, the Potency result in experiment [1] and in experiment [2] was “inactive” throughout.

For `CC(C)(C)OC(=O)Nc1ccc(-c2cc(C(=O)NCCCCCCC(=O)NO)no2)cc1`, the Potency in experiment [1] was 0.0935 µM (active); in experiment [2], 1.18 µM (active).

As for `C=C1C(=CC=C2CCCC3(C)[C@@H]([C@H](C)C=CC=CC(O)(CC)CC)CC[C@@H]23)C[C@@H](O)C[C@@H]1O` (stereo partly drawn), the Potency was 23.5 µM (active) in experiment [1] and 20.9 µM (active) in experiment [2].

In the case of `Cc1nc2cnc3ccc(C#Cc4cccnc4)cc3c2n1-c1ccc(C(C)(C)C#N)cc1`, the Potency was 1.87 µM (active) in experiment [1] and 0.132 µM (active) in experiment [2].

For the compound `C[C@]1(CO)CN(c2cc(C(=O)Nc3ccc4c(c3)-c3c(c(C(N)=O)nn3-c3ccc(F)cc3)CC4)c(Cl)cn2)C[C@@]1(C)CO`, the results for the Potency in experiment [1] and in experiment [2] were 3.32 µM (active) and 16.6 µM (active), respectively.

As to `Cc1ccc(NC(=O)c2ccc(CN3CCN(C)CC3)cc2)cc1Nc1nc(-c2cccnc2)cs1`, the Potency in experiment [1] was 20.9 µM (active); in experiment [2], 23.5 µM (active).

Values taken from PubChem BioAssay (NCATS).
